ATXN2 expr inh = inhibitors of ATXN2 expression. Potency, µM (top dose mostly 57 µM), inactives show at the top dose activity change, negative = inhibition, hits mostly inhibitors. actives 0.72% (n = 360,000). HEK-293 ATXN2-luciferase reporter, luminescence, 24 h; also: potency is read from the fitted curve at half-maximal effect; % is scaled to controls: 0 for no effect and ±100 for the full control effect; nearly all actives have a fitted effect of over 55% in size
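ATXN2-luciferase reporter cells (luciferase flanked by upstream and downstream ATXN2 gene portions) were treated 24 h at 37 °C with compounds at up to 57 uM. SteadyGlo luminescence gave expression; GF-AFC fluorescence gave viability.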
ATXN viability = reduces viability in counter-screen for ATXN expression inhibitors; S2 cells (HEK-293 line with an ATXN2-luciferase reporter) viability, CellTiter-Fluor protease fluorescence, 24 h; Potency, µM (top dose mostly 56.7 µM), usual class: cytotoxic; actives 0.49% (n = 400,000); AID 651635; also: potency is read from the fitted curve at half-maximal effect; nearly all actives have a fitted effect of over 40% in size
TGFb SMAD3 inh = blocks TGF-b signaling | HepG2 CAGA-GFP TGF-b/SMAD3 reporter, GFP fluorescence, 18 h; TGF-beta stimulated, 500 pg/mL final | Potency, µM (titrated, usually from 46.1 µM), without a hit: at the highest dose activity, negative = inhibition, hits mostly inhibitors | actives 1.2% (n = 410,000); also: potency is read from the fitted curve at half-maximal effect; % is scaled to controls: 0 for no effect and ±100 for the full control effect; nearly all actives have a fitted effect of over 65% in size
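Using HEPG2 CAGA-GFP reporter cells at 1000 cells/well, we pinned test compounds, stimulated with recombinant TGF-beta (500 pg/mL final) and measured total well GFP after 18 h.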
HepG2 tox = counter-screen for TGF-b inhibitors: cytotoxicity in HepG2 cells. HepG2 CAGA-GFP viability, ATP luminescence, 18 h. Potency, µM (top dose mostly 46.1 µM), for inactives: at the highest dose activity change, negative = cytotoxicity, hits mostly cytotoxic. actives 0.76% (n = 410,000). AID 588856; also: potency is read from the fitted curve at half-maximal effect
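HepG2 CAGA-GFP cells (1000/well, DMEM with 1% FBS) received compound, then TGF-beta at 500 pg/mL final, and were incubated 18 hours at 37 degrees C. Viability was read by CellTiter-Glo luminescence. Media-only wells were set as complete cell-killing and DMSO as no toxicity.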
uPA surface inh = inhibitors of cell surface uPA generation; cell surface uPA generation assay, qHTS; Potency, µM (series often up to 38.3 µM), inactives show at the top dose activity change, negative = inhibition, usual class: inhibitors; actives 0.31% (n = 330,000); active = well fitted inhibition curve with a large enough effect; inconclusive = small, poorly fitted or top-dose-only effect; inactive = no such curve, though single readings can be large or run the other way; tested in mouse RAW 264.7 cells; also: potency is read from the fitted curve at half-maximal effect; % is scaled to controls: 0 for no effect and ±100 for the full control effect; nearly all actives have a fitted effect of over 55% in size
Giardia killer = kills Giardia lamblia | Giardia lamblia trophozoite viability | activity change, % at 7.66 µM, hits read low | actives 0.15% (n = 340,000); in the data active = activity change below about -80%; inconclusive = between about -30% and that limit;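 also: parasites exposed to compound for two days anaerobically before the ATP read; % is scaled to controls: 0 for no effect and ±100 for the full control effect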
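ATP-content bioluminescence gauges trophozoite survival. Cells (100/well) receive compound and incubate anaerobically for 48 hrs at 37 deg C; detection reagent follows for 15-30 min at room temperature.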
Numbers without * were called inactive; i = inactive; ? = inconclusive; . = no result given. Sampled rows, rich in hits. Any-hit rate of the full collection: about 2.6%. Unless noted, calls follow the shape of the dose curve; as a rule, active = well fitted curve in the direction sought with a large enough effect; inconclusive = small, poorly fitted or top-dose-only effect, or another doubt; inactive = no such curve, though single readings can be large; an effect the other way counts as inactive or inconclusive.

SMILES	ATXN2 expr inh	ATXN viability	TGFb SMAD3 inh	HepG2 tox	uPA surface inh	Giardia killer
CC(C)C[C@H](NC(=O)c1nc[nH]c1C(=O)NCc1ccccc1)C(=O)OC(C)(C)C	?	?	11µM*	-80%	-10%	-12
Cc1cc(C(=O)COC(=O)c2cccnc2Cl)c(C)n1C	-11%	i	3%	12%	8.9µM*	?
CC(=O)Nc1ccc(C(=O)Nc2nc(-c3ccccn3)cs2)cc1	-9%	i	-1%	-56%	-5%	3
Cc1ccc2oc(-c3ccc(C)c(NC(=O)COc4ccc(Cl)cc4C)c3)nc2c1	.	.	27%	-18%	.	.
COc1ccc(/C=C2\SC(=N)N(c3nccs3)C2=O)cc1OC	11µM*	?	-25%	-10%	-11%	-16
Cc1ncc2c(c1CNC(=O)c1cncs1)CCN(C(=O)c1ccc(C(F)(F)F)cc1)C2	.	i	.	.	.	.
CN(C)S(=O)(=O)c1ccc(C(=O)Nc2nnc(SCC(=O)NCC3CCCO3)s2)cc1 (stereo not drawn)	2%	i	11%	17%	7.9µM*	-30
COc1ccccc1CN(C)CC(=O)c1c(C)[nH]c2ccccc12	.	.	-5%	-27%	.	.
O=C(CCC(=O)Nc1ccc(Cl)cc1Cl)N/N=C/c1ccc([N+](=O)[O-])o1	?	?	11µM*	16µM*	-13%	-82*
O=C(Nc1cccs1)Nc1ccc(Br)cc1F	-11%	i	11µM*	-36%	-12%	7
CCCCCCCCNCCS(=O)(=O)NCc1ccccc1	?	.	?	16µM*	4%	15
COc1cc(/C=C2\CC(C(C)(C)C)C/C(=C\c3cc(OC)c(OC)c(OC)c3)C2=O)cc(OC)c1OC (stereo not drawn)	?	?	11µM*	-71%	?	23
COCCn1c(C)cc(C2=NNC(=NC3CC3)SC2)c1C	0.21µM*	?	8%	10µM*	-8%	?
Cc1cc(N/N=C/c2cccc([N+](=O)[O-])c2)nc(-n2nc(C)cc2C)n1	-27%	i	1%	-16%	7%	12
CCOc1nc2ccccc2nc1NS(=O)(=O)c1ccc(Cl)cc1	-11%	i	-20%	-22%	4%	16
CC(C)N1C[C@@H](Sc2ccccn2)C[C@H]1C(=O)Nc1ccc2c(c1)Nc1ccccc1CC2	.	i	.	.	.	.
CC(=O)Nc1ccc(S(=O)(=O)N2c3ccc(F)cc3CCC2C)cc1 (stereo not drawn)	?	?	?	-11%	4.5µM*	9
O=C(CCl)Nc1ccc(-c2ccccc2)cc1	.	10µM*	?	11µM*	?	-13
CCOC(=O)N1CCN(Cc2ccc3c(c2)CN(C(=O)c2ccc4ncccc4c2)CCO3)CC1	.	i	.	.	.	.
Cc1ccc(/C=C2\SC(=S)N(CCCC(=O)Nc3ccc(O)cc3)C2=O)cc1	10µM*	i	-23%	-20%	2%	-2
Fc1cccc(CCN2CCNC[C@H]2Cc2cccc3ccccc23)c1	-23%	?	16µM*	16µM*	-10%	8
CCOc1nc(NCCc2ccc(OC)c(OC)c2)nc(N2CCN(c3ccc(OC)cc3)CC2)n1	.	.	0%	-3%	4%	7
Cc1ccc(S(=O)(=O)NCC(=O)N/N=C/c2ccccc2O)cc1	14µM*	i	2%	-7%	-4%	-18
Cc1scc(C(=O)N/N=C/c2ccsc2)c1C	46%	?	-1%	2%	6.3µM*	0
CCOc1ccc(N2CC(c3nc4ccccc4n3Cc3cccc(C)c3)CC2=O)cc1 (stereo not drawn)	?	?	?	-32%	.	.
SMILES	ATXN2 expr inh	ATXN viability	TGFb SMAD3 inh	HepG2 tox	uPA surface inh	Giardia killer
CC(C)(C)n1ncc2c(=O)n(Cc3c(F)ccc(Cl)c3Cl)cnc21	.	.	7%	-5%	.	.
COc1ccc(N2CCN(c3nc(NCCc4ccc(OC)c(OC)c4)nc(OC)n3)CC2)cc1	28µM*	?	?	-72%	-5%	4
Cc1cccc(OCc2ccc(-c3nc(C#N)c(NCc4cccnc4)o3)o2)c1	28µM*	22µM*	?	-20%	.	.
N=C1N(c2ccccc2)C(=S)C(=Nc2ccccc2)N1c1ccccc1	34%	i	1.6µM*	20%	-3%	6
CSc1ncccc1C(=O)NCCN1Cc2ccccc2OC(c2ccccc2F)C1 (stereo not drawn)	.	i	.	.	.	.
COc1ccc(CN2CCC3(CCC(CNC(=O)c4ccnn4C)O3)CC2)c(C)c1C (stereo not drawn)	.	i	.	.	.	.
O=C(Nc1ccc(Cl)cc1)Nc1cccc(C(=O)O)c1	8.9µM*	i	1%	-3%	-7%	-17
Cc1ccc(NC(=S)NCC2CCN(C(C)c3ccccc3)C2)cc1C (stereo not drawn)	.	i	?	-35%	-16%	-21
O=C(c1ccc2c(c1)N(Cc1ccc(F)cc1)C(=O)c1ccccc1S2(=O)=O)N1CCN(Cc2ccccc2)CC1	-33%	i	3.5µM*	-23%	.	.
CC(C=CC=C(C)C=CC1=C(C)CCCC1(C)C)=CC=CC=C(C)C=CC=C(C)C=CC1=C(C)CCCC1(C)C	9%	.	.	.	.	.
COc1ccc(C(=O)NCCc2nnc3n2CCN(CC2CC=CCC2)CC3)cc1 (stereo not drawn)	.	i	.	.	.	.
O=C(CCS(=O)(=O)c1nc(-c2ccc3c(c2)OCO3)cc(C(F)(F)F)n1)Nc1ccc(F)c(Cl)c1	.	.	20µM*	13µM*	.	.
Cc1ccc(/C=C2\SC(=S)N(CCCC(=O)Nc3ccccc3C(=O)O)C2=O)cc1	13µM*	i	-7%	-5%	0%	-7
Cc1ncnc2nc[nH]c12	.	.	?	-45%	.	.
CCN(Cc1ccncc1)Cc1ccc2c(c1)CN(C(=O)c1cccc3c(C)c(C)[nH]c13)CCO2	.	i	.	.	.	.
OC(c1cc(F)cc(Cl)c1)c1ncc(-c2ccc3ccccc3c2)[nH]1 (stereo not drawn)	-36%	?	18µM*	-106%	.	.
O=C(NCC1CCC2(CCN(Cc3cccc4cccnc34)CC2)O1)c1ccco1 (stereo not drawn)	.	i	.	.	.	.
COC(C/C=C/[C@H](O)[C@@H](C)OCc1ccccc1)OC	14%	i	0%	-3%	4%	-1
CC1(C)CC2(C)OC2C2(C1)N=NC(=Nc1ccccc1)O2 (stereo not drawn)	-18%	22µM*	2.8µM*	-69%	.	.
Cc1ccc(NC(=O)c2c(Nc3ccccc3C)sc(C(=O)c3ccccc3)c2N)cc1	-9%	?	?	-54%	.	.
CCC(CC)C(=O)N(C)c1c(C)nc2c(OCc3ccccc3C(=O)OC)cccn12	-16%	i	-6%	-28%	.	.
COC(=O)[C@@H]1[C@@H](C#N)C2(c3ccccc3-c3ccccc32)N(c2ccc(Cl)cc2)N1C#N	10µM*	28µM*	?	-68%	-12%	17

Screening data (PubChem BioAssay)
